For 14 molecules, growth results are on record in PubChem BioAssay (NCI).

The panel holds about 83,000 compounds, 20% with a hit somewhere; the sample as a whole holds those more often.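 Interpretation: 100, growth as untreated; towards 0, rising growth inhibition; 0, no net growth; 0 to -100, cell death. Compounds scoring below 10 were considered active.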 Unmarked numbers belong to inactive results. Active and inactive are the calls of the source.

Test systems include NCI-H23 lung; NCI-H226 lung; NCI-H322M lung; HOP-62 NSCLC; NCI-H460 lung; HOP-92 NSCLC; A549/ATCC NSCLC; 786-0 renal; COLO 205 colon; NCI-H522 lung.
Holding throughout (assay): NCI-60 one-dose screen, 48 h (100 = growth as untreated, 0 = no growth, -100 = all killed)
Holding throughout (conditions): 10 µM unless noted

With `O=C(O)c1ccc(N=CC(=O)c2ccc(-c3ccccc3)cc2)cc1`, the growth in the assay with NCI-H23 lung was 93.6%; with NCI-H226 lung, 83.9%; with NCI-H322M lung it was 105%; in the assay with HOP-62 NSCLC it was 103%; in the assay on NCI-H460 lung it was 104%; in the assay on HOP-92 NSCLC, 84.2%. For the same molecule, the growth in the assay with A549/ATCC NSCLC is 92.1%; with 786-0 renal, 104%; with COLO 205 colon, 111%.
`O=c1c(F)cn(Cc2ccccc2CCl)c(=O)n1Cc1ccccc1CCl`: the growth in the assay on NCI-H23 lung is -63.1% (active); in the assay with NCI-H226 lung, -22% (active); in the assay with NCI-H322M lung, -19.3% (active); in the assay on HOP-62 NSCLC, -51.7% (active); in the assay with NCI-H460 lung, -75% (active); in the assay with HOP-92 NSCLC it was -77.5% (active). The growth in the assay with A549/ATCC NSCLC was 1.3% (active); in the assay with 786-0 renal, -54.7% (active); in the assay with COLO 205 colon, -75.3% (active).
For the molecule `COc1cc2c(cc1-c1c(C)noc1C)ncc1nc(C3CCCCC3)n([C@H](C)COC(F)F)c12`, the growth with NCI-H23 lung was 59.9%; in the assay with NCI-H226 lung, 53.5%; with NCI-H322M lung, 40.3%; with HOP-62 NSCLC it was 39.4%; in the assay with NCI-H460 lung, 53.2%; in the assay on HOP-92 NSCLC, 34.9%. Further, the results for the growth in the assay on A549/ATCC NSCLC, with 786-0 renal and in the assay with COLO 205 colon were 33.4%, 48.7% and 24.7%, respectively.
Take `NC(=NCCCOc1ccc(Cl)cc1)Nc1ccc(Cl)cc1`: the growth in the assay with NCI-H23 lung was 23.4%; in the assay on NCI-H226 lung, 107%; in the assay on NCI-H322M lung, 31.8%; in the assay with HOP-62 NSCLC, 33.9%; with NCI-H460 lung, 48%; in the assay on HOP-92 NSCLC, 21.6%. In addition, the growth in the assay with A549/ATCC NSCLC is 24.1%; with 786-0 renal, 58.4%; in the assay on COLO 205 colon, -65.6% (active).
Turning to `CCCCn1c(-c2ccc(C(=O)O/N=C(\N)c3ccc4c(c3)OCO4)cc2)nc(-c2ccccc2)c1-c1ccccc1`, the growth in the assay with NCI-H23 lung was 35.3%; in the assay with NCI-H226 lung, 49.9%; in the assay on NCI-H322M lung, 66.6%; with HOP-62 NSCLC, 79.7%; with NCI-H460 lung, 0.397% (active); in the assay with HOP-92 NSCLC, 17.4%. Further, the growth is -37.1% (active) in the assay on NCI-H522 lung, 41.9% in the assay on 786-0 renal and 57.5% in the assay on COLO 205 colon.
For `CCCOc1cc2ccccc2cc1C(=O)Nc1nc(NC)c2c(ccc3nccc32)[nH]1`, the growth was -64.8% (active) in the assay with NCI-H23 lung; -59.3% (active) with NCI-H226 lung; -65.9% (active) in the assay with NCI-H322M lung; -73.1% (active) in the assay with HOP-62 NSCLC; -78.3% (active) in the assay on NCI-H460 lung; -61.2% (active) in the assay with HOP-92 NSCLC. The growth was -74.8% (active) in the assay with A549/ATCC NSCLC, -72.9% (active) in the assay on 786-0 renal and -76.2% (active) in the assay on COLO 205 colon.
Turning to `COc1cc(-c2nc(C(=O)NCC(=O)NO)nn2-c2ccc(Cl)cc2)cc(OC)c1OC`, the growth in the assay with NCI-H23 lung is 97.1%; in the assay with NCI-H226 lung, 91.8%; with NCI-H322M lung, 118%; in the assay with HOP-62 NSCLC, 93.6%; with NCI-H460 lung, 107%; in the assay on HOP-92 NSCLC it was 86.5%. Moreover, the growth in the assay on A549/ATCC NSCLC is 90.1%; with 786-0 renal, 101%; in the assay with COLO 205 colon it was 103%.
Take `COc1ccc(CN2c3ccccc3Sc3ccccc32)cc1O`: the growth is 36.6% in the assay on NCI-H23 lung; 71% in the assay on NCI-H226 lung; 33.1% in the assay with NCI-H322M lung; 36.3% with HOP-62 NSCLC; 10% in the assay on NCI-H460 lung; 50.4% in the assay on HOP-92 NSCLC. The growth with A549/ATCC NSCLC was 24.2%; in the assay with 786-0 renal, 42.5%; in the assay with COLO 205 colon, -7.4% (active).
Regarding `Clc1ccc2c(NCCCCNc3nc(N4CCCCC4)nc4ccccc34)ccnc2c1`, the growth is 53.1% in the assay with NCI-H23 lung; 35.8% in the assay on NCI-H226 lung; 6.86% (active) in the assay on NCI-H322M lung; -11.1% (active) with HOP-62 NSCLC; 6.3% (active) in the assay on NCI-H460 lung; -35.3% (active) with HOP-92 NSCLC. Moreover, the growth was 16.2% with A549/ATCC NSCLC, -90.3% (active) in the assay with 786-0 renal and -64.5% (active) in the assay on COLO 205 colon.
For `Cc1nc2c3c(-c4ccccc4)c(-c4ccccc4)oc3ncn2n1`, the growth is 93.1% with NCI-H23 lung; 92.2% in the assay with NCI-H226 lung; 102% in the assay with NCI-H322M lung; 90.7% in the assay with HOP-62 NSCLC; 98% with NCI-H460 lung; 81.7% in the assay with HOP-92 NSCLC. Also, the growth is 80.8% in the assay with NCI-H522 lung, 99.1% with 786-0 renal and 110% in the assay on COLO 205 colon.
Turning to `CCOC(=O)c1cc(C(=O)c2ccc(O)c(O)c2)n2ccc(-c3ccn4c(C(=O)c5ccc(O)c(O)c5)cc(C(=O)OCC)c4c3)cc12`, the growth with NCI-H23 lung is 96.7%; in the assay with NCI-H226 lung, 107%; with NCI-H322M lung it was 94.3%; with HOP-62 NSCLC, 99.7%; in the assay on NCI-H460 lung it was 101%; with HOP-92 NSCLC it was 45.7%. Besides, the figures for the growth in the assay on A549/ATCC NSCLC, with 786-0 renal and in the assay on COLO 205 colon were 92.3%, 87% and 102%, respectively.
Regarding `COc1ccc(-c2nc3ccc(-c4nc5ccc(N6CCN(c7ccncc7)CC6)cc5[nH]4)cc3[nH]2)cc1OC`, the growth is 36.9% in the assay on NCI-H23 lung; 46% in the assay on NCI-H226 lung; 81.2% in the assay on NCI-H322M lung; 61% in the assay with HOP-62 NSCLC; 83.5% with NCI-H460 lung; 57.8% in the assay on HOP-92 NSCLC. Further, the growth in the assay on NCI-H522 lung is -58% (active); with 786-0 renal, 76.4%; in the assay on COLO 205 colon, 13.3%.
As to `Cn1ccnc1C(=O)/C=C/c1ccc(CC(=O)Nc2ccccc2)cc1`, the growth in the assay on NCI-H23 lung is 18.9%; in the assay with NCI-H226 lung, 47%; in the assay with NCI-H322M lung, 2.66% (active); in the assay on HOP-62 NSCLC it was 6.23% (active); in the assay on NCI-H460 lung it was -19% (active); in the assay on HOP-92 NSCLC, 26.6%. Also, the growth with A549/ATCC NSCLC is 5.36% (active); with 786-0 renal, 18.6%; in the assay on COLO 205 colon, 4.76% (active).
As for `Clc1ccc2c(NCCNc3nc(N4CCCCC4)nc4ccccc34)ccnc2c1`, the growth in the assay on NCI-H23 lung was 54.3%; with NCI-H226 lung, -8.68% (active); in the assay with NCI-H322M lung, 0.0479% (active); in the assay on HOP-62 NSCLC, -18.2% (active); in the assay on NCI-H460 lung, -39.4% (active); in the assay with HOP-92 NSCLC it was -16% (active). Besides, the growth with A549/ATCC NSCLC was 0.13% (active); with 786-0 renal, -36.9% (active); in the assay with COLO 205 colon, -84.6% (active).
